Consider 33 compounds from PubChem BioAssay (EPA / NIEHS).

Calls of active or inactive are those of the source. The calls were made as follows: active = hit-call score of the fitted dose curve at least 0.9, where 1 is the maximum; inactive = score below 0.9.

Usually AC50 stands for the concentration at which the activity in the assay is half-maximal.

Read-out in one assay: Interferon-gamma inducible Protein 10 (IP10), CXCL10 (gene 3627)
The experiment in a line: BSK_BE3C_IP10: BioMAP Diversity Plus: BE3C Assay for Interferon-gamma inducible Protein 10 (IP10) Biomarker Activity (AID 2283034). As to conditions: primary human bronchial epithelial cells; actives raise or lower the signal. In outline:
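Chemical is dosed onto human lung bronchial epithelial primary cells, cultures are incubated 24 h, and IP-10 is then quantified by ELISA. Gain or loss of signal is fitted in both directions relative to DMSO.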
In the case of `COc1ccccc1N`, the result was inactive.

With `CCN(CC)C(=O)C(Cl)=C(C)OP(=O)(OC)OC`, the result was inactive.

In the case of `CC(C=O)Cc1ccc2c(c1)OCO2` (centres undefined), the outcome was inactive.

In the case of `OCCN(CCO)CCO`, the outcome was inactive.

`[Cl][Sn]([c]1ccccc1)([c]1ccccc1)[c]1ccccc1`: the AC50 is 0.0935 µM (active).

For `C#CCOC(=O)/C=C(C)/C=C/CC(C)CCCC(C)C` (centres undefined), the AC50 was 1.32 µM (active).

On to `CN(C)C(=S)S`, for which the AC50 is 28.7 µM (active).

In the case of `CC(C)=CC1C(C(=O)OCc2cccc(Oc3ccccc3)c2)C1(C)C` (centres undefined), the result was inactive.

Consider `CCOP(=S)(OCC)OP(=S)(OCC)OCC`, for which the outcome was inactive.

Consider `O=S(=O)(c1ccc(Cl)cc1)c1cc(Cl)c(Cl)cc1Cl`, for which the half-maximal activity concentration (AC50) was 28.6 µM (active).

For the compound `Cc1cc(C)cc(C)c1`, the result was inactive.

Read-out in another assay: Monokine induced gamma interferon (MIG), CXCL9 (gene 4283)
The experiment in a line: BSK_BE3C_MIG: BioMAP Diversity Plus: BE3C Assay for Monokine induced gamma interferon (MIG) Biomarker Activity (AID 2283035). To be noted: primary human bronchial epithelial cells; actives raise or lower the signal. In outline: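 ELISA read-out of MIG in human lung bronchial epithelial primary cultures, 24 h post-dosing. Bidirectional curve fit vs DMSO baseline.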
For `Cc1ccc2nc3sc(=O)sc3nc2c1`, the result was inactive.

Consider `OC(Cc1ccccc1Cl)(Cn1cncn1)C1(Cl)CC1` (centres undefined), for which the outcome was inactive.

Take `Cc1ccccc1OP(=O)(Oc1ccccc1)Oc1ccccc1`: the outcome was inactive.

Take `O=[N+]([O-])c1cccc2ccccc12`: the result was inactive.

Take `Oc1c(Cl)cc(Cl)cc1Cl`: the outcome was inactive.

As to `CCOC(=O)CCN(SN(C)C(=O)Oc1cccc2c1OC(C)(C)C2)C(C)C`, the result was inactive.

`OC(Cc1ccccc1Cl)(Cn1[nH]cnc1=S)C1(Cl)CC1` (centres undefined): the AC50 is 31.1 µM (active).

Regarding `CCOP(=O)(OCC)SCCSCC`, the outcome was inactive.

With `N#CCCC(Br)(C#N)CBr` (centres undefined), the AC50 was 36.8 µM (active).

With `Cc1cc(C(C)(C)c2ccc(O)c(C)c2)ccc1O`, the result was inactive.

`O=C(O)COc1cc(Cl)c(Cl)cc1Cl`: the outcome was inactive.

Take `O=[N+]([O-])c1ccc(Nc2ccccc2)cc1`: the outcome was inactive.

In the case of `Cc1ccccc1OP(=O)(Oc1ccccc1C)Oc1ccccc1C`, the result was inactive.

`CCOC(=O)C(SP(=S)(OC)OC)c1ccccc1` (centres undefined): the outcome was inactive.

With `CC(C)(C)c1cc([N+](=O)[O-])cc(C(C)(C)C)c1O`, the outcome was inactive.

Consider `CC1(C)[C@H](C(=O)O[C@H](C#N)c2cccc(Oc3ccccc3)c2)[C@@H]1/C=C(\Cl)C(F)(F)F`, for which the result was inactive.

For `c1ccc(-c2cccc(-c3ccccc3)c2)cc1`, the outcome was inactive.

Turning to `Cc1ccc(OP(=O)(Oc2ccc(C)cc2C)Oc2ccc(C)cc2C)c(C)c1`, the result was inactive.

As to `CC(C)(C)c1ccccc1O`, the result was inactive.

Consider `O=S(=O)(C(Cl)(Cl)Cl)C(Cl)(Cl)Cl`, for which the half-maximal activity concentration (AC50) was 7.75 µM (active).

As for `C=CC(Cl)CCl` (centres undefined), the outcome was inactive.

Turning to `CCOP(=O)(OCC)OC(=CCl)c1ccc(Cl)cc1Cl`, the outcome was inactive.

For `COc1ccccc1N`, the outcome was inactive.

On to `CCN(CC)C(=O)C(Cl)=C(C)OP(=O)(OC)OC`, for which the result was inactive.

With `CC(C=O)Cc1ccc2c(c1)OCO2` (centres undefined), the result was inactive.

Turning to `OCCN(CCO)CCO`, the result was inactive.

On to `[Cl][Sn]([c]1ccccc1)([c]1ccccc1)[c]1ccccc1`, for which the AC50 is 0.209 µM (active).

With `C#CCOC(=O)/C=C(C)/C=C/CC(C)CCCC(C)C` (centres undefined), the outcome was inactive.

On to `CN(C)C(=S)S`, for which the AC50 was 23.1 µM (active).

Consider `CC(C)=CC1C(C(=O)OCc2cccc(Oc3ccccc3)c2)C1(C)C` (centres undefined), for which the outcome was inactive.

Take `CCOP(=S)(OCC)OP(=S)(OCC)OCC`: the outcome was inactive.

Regarding `O=S(=O)(c1ccc(Cl)cc1)c1cc(Cl)c(Cl)cc1Cl`, the result was inactive.

As to `Cc1cc(C)cc(C)c1`, the outcome was inactive.
